From PubChem BioAssay (EPA / NIEHS)
The source made the active and inactive calls. The calls were made as follows: active = hit-call score of the fitted dose curve at least 0.9, where 1 is the maximum; inactive = score below 0.9.

Tests used:
[1] = ATG_E_Box_CIS: Attagene CIS-FACTORIAL HepG2 Assay for human Enhancer Box (E-box) (AID 2282936); details: HepG2 E-box cis-reporter transcription, actives raise or lower the signal
Summary of the method: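 DMSO served as negative control and baseline for bidirectional fitting. Human hepatoma HepG2 cells, transiently transfected with cis-reporter constructs, were dosed 24 h; reporter mRNA read by RT-PCR and capillary electrophoresis.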

[2] = ATG_M_61_CIS: Attagene CIS-FACTORIAL HepG2 Assay for M61 Transcription Factor (Internal Marker) (AID 2282937); details: HepG2 Attagene CIS-FACTORIAL M61 internal marker reporter; actives raise or lower the signal
Summary of the method: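 This endpoint serves as an internal background control within a multiplexed HepG2 cis-reporter panel. Cells are exposed for 24 h; reporter mRNA is amplified, fluorescently labelled and sized by capillary electrophoresis, with DMSO as negative control.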

[3] = ATG_EGR_CIS: Attagene CIS-FACTORIAL HepG2 Assay for human Early Growth Response 1 (EGR1) (AID 2282938); details: HepG2 Attagene CIS-FACTORIAL EGR reporter mRNA; actives raise or lower the signal
Summary of the method: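 HepG2, transient MRTU transfection (cis promoters), 24 h compound. RNA → RT (oligo-dT) → PCR → 6-FAM labelling → HpaI cut → CE fluorescence. Bidirectional fit, DMSO baseline.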

[4] = ATG_M_19_CIS: Attagene CIS-FACTORIAL HepG2 Assay for M19 Transcription Factor (Internal Marker) (AID 2282939); details: HepG2 Attagene CIS-FACTORIAL M19 internal marker reporter; actives raise or lower the signal
Summary of the method: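 HepG2 cells transiently transfected with cis-regulated multiple reporter transcription units were dosed for 24 h; reporter mRNA was quantified by RT-PCR, 6-FAM primer-extension labelling, HpaI digestion and capillary electrophoresis, with bidirectional fitting against DMSO baseline.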

[5] = ATG_Ets_CIS: Attagene CIS-FACTORIAL HepG2 Assay for human Erythroblast Transformation Specific (ETS) (AID 2282941); details: HepG2 ETS cis-reporter transcription, actives raise or lower the signal
Summary of the method: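 After transient cis-reporter transfection, HepG2 cells receive test chemical for 24 h. Reporter mRNA levels, measured by RT-PCR and capillary electrophoresis fluorescence, are analysed bidirectionally relative to the DMSO baseline.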

[6] = molecular target: Hepatocyte nuclear factor 3-beta (Homo sapiens) (UniProt Q9Y261); assay: ATG_FoxA2_CIS: Attagene CIS-FACTORIAL HepG2 Assay for human Forkhead box A2 (FOXA2) (AID 2282942); details: HepG2 cis-reporter transcription factor activity, 24 h; actives raise or lower the signal
Chain of Hepatocyte nuclear factor 3-beta (Homo sapiens) (Q9Y261 whole entry, looked up): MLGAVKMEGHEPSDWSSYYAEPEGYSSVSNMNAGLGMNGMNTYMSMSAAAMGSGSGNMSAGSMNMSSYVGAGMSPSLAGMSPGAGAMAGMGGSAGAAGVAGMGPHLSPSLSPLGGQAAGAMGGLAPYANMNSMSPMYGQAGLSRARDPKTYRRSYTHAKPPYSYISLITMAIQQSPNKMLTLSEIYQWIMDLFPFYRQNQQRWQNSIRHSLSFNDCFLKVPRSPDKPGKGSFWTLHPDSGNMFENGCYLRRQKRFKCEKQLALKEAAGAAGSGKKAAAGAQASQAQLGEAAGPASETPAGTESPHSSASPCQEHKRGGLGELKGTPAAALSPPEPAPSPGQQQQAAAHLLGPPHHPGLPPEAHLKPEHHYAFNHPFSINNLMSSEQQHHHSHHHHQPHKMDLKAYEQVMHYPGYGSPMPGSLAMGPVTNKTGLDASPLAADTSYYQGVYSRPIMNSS
Summary of the method: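 Cells: HepG2, transient multiplex reporter transfection. Exposure 24 h. Detection: reporter-specific RT-PCR, fluorescent labelling, restriction digest, capillary electrophoresis. Analysis: bidirectional curve fit, DMSO as negative control.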

[7] = ATG_FoxO_CIS: Attagene CIS-FACTORIAL HepG2 Assay for human Forkhead box O (FoxO) (AID 2282943); details: HepG2 Attagene cis-reporter, FoxO element, mRNA; actives raise or lower the signal
Summary of the method: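 HepG2, transient MRTU transfection (cis element, endogenous TFs). Dose 24 h. TriZol RNA → oligo(dT) RT → PCR → 6-FAM primer extension → HpaI cut → CE. Gain/loss vs DMSO.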

[8] = ATG_GATA_CIS: Attagene CIS-FACTORIAL HepG2 Assay for human GATA Binding Protein (AID 2282944); details: HepG2 GATA cis-element reporter, Attagene multiplex mRNA; actives raise or lower the signal
Summary of the method: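 HepG2 cells transiently transfected with multiplexed cis-element reporter units reflecting endogenous transcription factor activity; reporter mRNA measured after 24 h dosing by RT-PCR, 6-FAM labeling, HpaI digestion and capillary electrophoresis. Bidirectional fitting versus DMSO baseline.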

[9] = ATG_GLI_CIS: Attagene CIS-FACTORIAL HepG2 Assay for human Zinc Finger Protein GLI1 (AID 2282945); details: HepG2, Attagene cis-factorial reporter mRNA, GLI element; actives raise or lower the signal
Summary of the method: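 Bidirectional curve fits relative to DMSO, using reporter mRNA levels from RT-PCR plus capillary electrophoresis. Cells were HepG2 transiently carrying cis-regulated reporter constructs, harvested 24 h after dosing.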

[10] = ATG_GRE_CIS: Attagene CIS-FACTORIAL HepG2 Assay for human Glucocorticoid Response Elements (GRE) (AID 2282947); details: HepG2 GRE cis-reporter, Attagene multiplex mRNA; actives raise or lower the signal
Summary of the method: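 Assay uses human hepatoma HepG2 cells transfected with cis-promoter reporter units, exposed 24 h. mRNA from reporters detected by RT-PCR plus capillary electrophoresis; DMSO serves as negative control and baseline.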

[11] = ATG_ISRE_CIS: Attagene CIS-FACTORIAL HepG2 Assay for human Interferon Regulatory Factor 1 (IRF1) binding to an Interferon-Stimulated Response Element (ISRE) (AID 2282948); details: HepG2 ISRE cis-reporter (Attagene), mRNA transcription readout; actives raise or lower the signal
Summary of the method: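 Quantitation relies on labelled RT-PCR fragments separated by capillary electrophoresis. Human HepG2 cells bearing cis-promoter reporter constructs were treated 24 h; DMSO served as baseline for bidirectional fitting.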

[12] = ATG_M_32_CIS: Attagene CIS-FACTORIAL HepG2 Assay for M32 Transcription Factor (Internal Marker) (AID 2282949); details: HepG2 Attagene cis-factorial M32 reporter, mRNA; actives raise or lower the signal;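 also: background control marker of the multiplexed CIS panel rather than a real target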
Summary of the method: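 Following 24 h chemical exposure of HepG2 cells transiently expressing cis-promoter reporter constructs, reporter transcript levels were determined by RT-PCR with fluorescent labelling and capillary electrophoresis, then fitted bidirectionally against DMSO.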

[13] = ATG_M_06_CIS: Attagene CIS-FACTORIAL HepG2 Assay for M06 Transcription Factor (Internal Marker) (AID 2282950); details: HepG2 Attagene CIS-FACTORIAL M06 internal marker reporter; actives raise or lower the signal
Summary of the method: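 HepG2 cells transiently transfected with cis-regulated multiple reporter transcription units were exposed to chemical for 24 h; reporter mRNA was quantified by RT-PCR, 6-FAM primer labelling, HpaI digestion and capillary electrophoresis, fitted bidirectionally against DMSO.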

[14] = molecular target: Hepatocyte nuclear factor 6 (Homo sapiens) (UniProt Q9UBC0); assay: ATG_HNF6_CIS: Attagene CIS-FACTORIAL HepG2 Assay for human Hepatocyte Nuclear Factor 6 (HNF6) (AID 2282952); details: HepG2 Attagene cis-factorial HNF6 reporter transcription; actives raise or lower the signal
Chain of Hepatocyte nuclear factor 6 (Homo sapiens) (Q9UBC0 whole entry, looked up, the tested form may be a part): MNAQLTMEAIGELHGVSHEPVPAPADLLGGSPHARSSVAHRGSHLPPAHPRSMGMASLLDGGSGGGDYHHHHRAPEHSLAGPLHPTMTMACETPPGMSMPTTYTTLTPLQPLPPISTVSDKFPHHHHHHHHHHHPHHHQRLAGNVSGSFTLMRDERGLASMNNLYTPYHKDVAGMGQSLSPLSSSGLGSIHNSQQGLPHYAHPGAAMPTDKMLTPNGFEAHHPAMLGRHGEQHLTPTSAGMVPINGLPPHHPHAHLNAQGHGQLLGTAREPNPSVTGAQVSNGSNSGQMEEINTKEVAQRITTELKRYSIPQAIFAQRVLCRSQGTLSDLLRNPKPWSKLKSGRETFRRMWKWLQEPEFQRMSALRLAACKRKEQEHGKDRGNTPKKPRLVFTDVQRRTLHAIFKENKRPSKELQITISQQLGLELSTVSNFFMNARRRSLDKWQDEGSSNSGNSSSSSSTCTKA
Summary of the method: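 Reporter mRNA induction or loss in HepG2 after 24 h exposure; transient cis-MRTU transfection; fragments quantified by capillary electrophoresis; bidirectional analysis, DMSO as negative control.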

[15] = molecular target: Heat shock factor protein 1 (Homo sapiens) (UniProt Q00613); assay: ATG_HSE_CIS: Attagene CIS-FACTORIAL HepG2 Assay for human Heat Shock Transcription Factor 1 (HSE) (AID 2282953); details: HepG2 HSE cis-reporter, Attagene RNA transcription; actives raise or lower the signal
Chain of Heat shock factor protein 1 (Homo sapiens) (Q00613 whole entry, looked up): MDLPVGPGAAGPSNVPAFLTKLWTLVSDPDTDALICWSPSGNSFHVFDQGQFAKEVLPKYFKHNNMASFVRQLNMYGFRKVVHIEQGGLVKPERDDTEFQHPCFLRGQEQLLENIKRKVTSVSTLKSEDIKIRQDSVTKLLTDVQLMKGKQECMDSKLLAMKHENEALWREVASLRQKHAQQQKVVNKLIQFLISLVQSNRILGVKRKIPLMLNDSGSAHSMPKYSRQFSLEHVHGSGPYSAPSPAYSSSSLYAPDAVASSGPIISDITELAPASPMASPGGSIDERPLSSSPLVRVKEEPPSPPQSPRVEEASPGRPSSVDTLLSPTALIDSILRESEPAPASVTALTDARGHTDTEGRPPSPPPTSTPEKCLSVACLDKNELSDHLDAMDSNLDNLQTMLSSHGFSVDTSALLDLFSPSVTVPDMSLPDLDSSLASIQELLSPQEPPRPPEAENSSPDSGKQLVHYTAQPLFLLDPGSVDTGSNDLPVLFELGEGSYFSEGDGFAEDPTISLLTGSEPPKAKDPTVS
Summary of the method: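 HepG2 cells transiently transfected with multiple reporter transcription units under cis-regulatory promoter control, measuring endogenous transcription factor activity. After 24 h chemical exposure, reporter mRNA quantified by RT-PCR, fluorescent labelling, HpaI digestion and capillary electrophoresis; bidirectional fit versus DMSO.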

[16] = ATG_ERE_CIS: Attagene CIS-FACTORIAL HepG2 Assay for Estrogen Response Element (ERE) (AID 2282940); details: HepG2 ERE cis-reporter, Attagene RNA transcript; actives raise or lower the signal
Summary of the method: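 HepG2 cells transiently transfected with cis-promoter-driven multiplexed reporter transcription units report endogenous TF activity. After 24 h compound exposure, reporter mRNA is quantified by RT-PCR with capillary electrophoresis fluorescence; bidirectional fitting versus DMSO baseline.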

[17] = molecular target: Bile acid receptor (Homo sapiens) (UniProt Q96RI1); assay: ATG_IR1_CIS: Attagene CIS-FACTORIAL HepG2 Assay for human Nuclear Receptor Subfamily 1 Group H Member 4 (NR1H4), IR1 submotif (AID 2282946); details: IR1 reporter transcription, actives raise or lower the signal
Chain of Bile acid receptor (Homo sapiens) (Q96RI1 whole entry, looked up, the tested form may be a part): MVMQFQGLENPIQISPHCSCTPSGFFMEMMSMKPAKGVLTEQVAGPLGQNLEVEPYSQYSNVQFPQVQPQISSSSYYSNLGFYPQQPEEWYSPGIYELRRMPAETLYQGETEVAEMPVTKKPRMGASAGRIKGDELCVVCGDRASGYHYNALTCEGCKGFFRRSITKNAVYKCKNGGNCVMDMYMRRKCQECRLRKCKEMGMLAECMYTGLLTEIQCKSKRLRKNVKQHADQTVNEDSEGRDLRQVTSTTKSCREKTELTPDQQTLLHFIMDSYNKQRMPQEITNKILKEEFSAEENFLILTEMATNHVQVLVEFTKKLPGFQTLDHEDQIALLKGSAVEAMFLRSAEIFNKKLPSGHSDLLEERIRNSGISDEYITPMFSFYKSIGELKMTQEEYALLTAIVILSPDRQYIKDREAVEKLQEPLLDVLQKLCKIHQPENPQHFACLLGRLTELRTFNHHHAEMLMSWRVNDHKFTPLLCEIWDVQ
Summary of the method: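 Cells (human HepG2) carry transiently transfected cis-promoter reporter transcription units. Compounds are incubated 24 h, total RNA is reverse-transcribed and amplified, and labelled fragments are resolved by capillary electrophoresis. Curves use DMSO as baseline.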

[18] = ATG_MRE_CIS: Attagene CIS-FACTORIAL HepG2 Assay for human Metal Responsive Element (MRE) (AID 2282954); details: HepG2 MRE cis-reporter transcription, Attagene multiplex; actives raise or lower the signal
Summary of the method: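 After a 24 h chemical exposure, transiently transfected HepG2 cells yield RNA whose reporter sequences are amplified, FAM-labelled and sized by capillary electrophoresis. Curves are fitted bidirectionally relative to DMSO.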

[19] = molecular target: Hypoxia-inducible factor 1-alpha (Homo sapiens) (UniProt Q16665); assay: ATG_HIF1a_CIS: Attagene CIS-FACTORIAL HepG2 Assay for human Hypoxia Inducible Factor 1 (HIF1A) (AID 2282951); details: HepG2 Attagene cis-factorial HIF1a reporter transcription; actives raise or lower the signal
Chain of Hypoxia-inducible factor 1-alpha (Homo sapiens) (Q16665 whole entry, looked up): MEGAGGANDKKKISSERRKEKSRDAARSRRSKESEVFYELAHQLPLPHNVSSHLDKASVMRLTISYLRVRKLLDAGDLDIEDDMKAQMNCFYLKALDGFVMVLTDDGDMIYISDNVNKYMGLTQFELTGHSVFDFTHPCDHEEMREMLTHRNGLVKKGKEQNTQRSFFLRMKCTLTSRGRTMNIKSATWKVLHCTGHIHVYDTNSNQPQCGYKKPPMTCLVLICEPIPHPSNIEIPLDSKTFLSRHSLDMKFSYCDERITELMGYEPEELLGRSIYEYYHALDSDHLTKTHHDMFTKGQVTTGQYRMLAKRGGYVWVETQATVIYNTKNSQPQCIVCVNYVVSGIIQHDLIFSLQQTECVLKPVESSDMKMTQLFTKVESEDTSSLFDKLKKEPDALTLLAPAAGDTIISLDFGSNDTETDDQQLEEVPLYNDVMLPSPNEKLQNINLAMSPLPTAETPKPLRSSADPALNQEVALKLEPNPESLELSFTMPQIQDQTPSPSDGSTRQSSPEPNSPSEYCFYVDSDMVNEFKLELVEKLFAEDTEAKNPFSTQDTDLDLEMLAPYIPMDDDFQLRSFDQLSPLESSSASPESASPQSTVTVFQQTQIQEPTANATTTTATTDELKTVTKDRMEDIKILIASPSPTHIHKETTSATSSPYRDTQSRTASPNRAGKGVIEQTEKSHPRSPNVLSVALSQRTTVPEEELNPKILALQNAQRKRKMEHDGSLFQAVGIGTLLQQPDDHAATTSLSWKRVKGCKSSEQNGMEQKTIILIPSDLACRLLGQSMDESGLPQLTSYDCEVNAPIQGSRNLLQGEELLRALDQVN
Summary of the method: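 HepG2, transient cis-reporter library, 24 h dosing. RNA → RT (oligo dT) → PCR → 6-FAM primer extension → HpaI → CE. Bidirectional curve fit vs DMSO.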

[20] = ATG_PBREM_CIS: Attagene CIS-FACTORIAL HepG2 Assay for human Phenobarbital-responsive Enhancer Module (PBREM) (AID 2282955); details: HepG2 PBREM cis-reporter, Attagene multiplexed transcription; actives raise or lower the signal
Summary of the method: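 HepG2, transient MRTU transfection, 24 h dosing; RNA → oligo(dT) RT → PCR → 6-FAM extension → HpaI → CE. Bidirectional fit vs DMSO.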

Measured: AC50

CC(=O)OCCC(C)C
inactive: [1] | [2] | [3] | [4] | [5] | [6] | [7] | [8] | [9] | [10] | [11] | [12] | [13] | [14] | [15]

COc1ccc2sc(C(=O)Nc3nnn[nH]3)c(OC(C)C)c2c1
inactive: [1] | [2] | [4] | [5] | [6] | [7] | [8] | [9] | [10] | [12] | [13] | [14] | [15]
active: [3] 146 µM | [16] 25.7 µM | [17] 67.6 µM | [11] 44.1 µM | [18] 91.1 µM

Cc1ccc(S(=O)(=O)O)cc1C
inactive: [1] | [2] | [3] | [4] | [16] | [5] | [7] | [8] | [9] | [10] | [11] | [12] | [13] | [19] | [14] | [15]

COC(=O)c1c(Cl)c(Cl)c(C(=O)OC)c(Cl)c1Cl
inactive: [1] | [2] | [3] | [16] | [5] | [6] | [7] | [8] | [9] | [17] | [10] | [11] | [12] | [13] | [19] | [14] | [15]

COc1cccc(-c2ccc(/C=C\CN3CCCCCC3)cc2Cl)c1
inactive: [1] | [2] | [3] | [4] | [16] | [5] | [6] | [8] | [9] | [17] | [10] | [11] | [12] | [13] | [19] | [14] | [15] | [18]

C[C@](N)(Cc1ccc(O)c(O)c1)C(=O)O
inactive: [1] | [2] | [3] | [4] | [5] | [8] | [9] | [11] | [12] | [13] | [19] | [14] | [15]

CNCc1ccc(NC(=O)c2c[nH]c3c2C(=O)CCC3)cc1
active: [11] 71.1 µM
inactive: [1] | [2] | [3] | [4] | [5] | [6] | [8] | [9] | [10] | [12] | [13] | [14] | [15] | [18] | [20]

Cc1ccc(N)cc1O
inactive: [1] | [2] | [3] | [16] | [5] | [6] | [8] | [9] | [10] | [11] | [12] | [13] | [14] | [15] | [18]
